# Marburg entry: qHTS for Inhibitors of binding or entry into cells for Marburg Virus; hit rate 6.5% among 18,000; Potency, µM (highest dose often 49.2 µM), for inactives: at the highest dose activity change, negative = inhibition, most hits filed as inhibitors; Marburg virus pseudotype entry/binding inhibition, cell-based
# LASV entry inh: qHTS for Inhibitors of binding or entry into cells for Lassa Virus; Potency, µM (series often up to 49.2 µM), without a hit: at the highest dose activity change, negative = inhibition, hits mostly inhibitors; AID 720533, 2013; hit rate 4.1% among 18,000; Lassa virus pseudotyped entry inhibition, cell-based qHTS
# Active calls of the source: *; ? = inconclusive; nt = no result shown; ! = not active in a repeat; [ ] = remark or other dose. Compounds with a hit are over-represented: about 8% of the library has one in this group of screens. Calls come from the whole dose curve; tested in HEK293 cells. % is set by controls: 0 for no effect and ±100 for the full control effect; potency is the fitted concentration of half-maximal effect.
SMILES,Marburg entry,LASV entry inh
Cc1ccc2c(c1)CN(CCNC(=O)c1c(-c3ccccc3)noc1C)CC(C)O2 (configuration not stated),-14%,-9%
C=CCC(Nc1ccc(OC)cc1)C(=O)OCC (configuration not stated),?,-9%
Cc1nnc(-c2ccc(C)c(-c3ccc(C(=O)Nc4cccc(C#N)c4)cc3)c2)o1,46%,nt
Brc1c(Br)c(Br)c2[nH]cnc2c1Br,-22%,9%
Cc1nccn1CC1CCC2C(C1=O)c1ccccc1N2C (configuration not stated),-22%,-11%
C#Cc1ccccc1C[C@]1(C(=O)OC)C=C[C@H](C)[C@@H](c2ccccc2Br)N1C(=O)C(F)(F)F,7%[8.59 µM],0%[8.59 µM]
CC[C@H](C)[C@H](NC(=O)[C@H](CC(N)=O)NC(=O)[C@H](CCCCN)NC(=O)[C@H](Cc1ccccc1)NC(=O)[C@H](Cc1ccccc1)NC(=O)[C@H](Cc1cnc[nH]1)NC(=O)[C@@H](N)C(C)C)C(=O)N[C@H](C(=O)N[C@H](C(=O)N1CCC[C@H]1C(=O)N[C@@H](CCCN=C(N)N)C(=O)N[C@H](C(=O)N1CCC[C@H]1C(=O)O)[C@@H](C)O)[C@@H](C)O)C(C)C,-7%,2%
c1ccc2c(c1)OCC(C1=NCCN1)O2 (configuration not stated),14µM*,?
CCCC[C@H](NC(=O)[C@H](CC(C)C)NC(=O)[C@@H](Cc1c[nH]c2ccccc12)NC(=O)[C@H](Cc1ccccc1)NC(=O)[C@@H](Cc1c[nH]c2ccccc12)NC(=O)[C@H](CC(N)=O)NC(=O)[C@@H](Cc1c(Cl)cccc1Cl)NC(=O)[C@@H]1CCCN1C(=O)[C@H](Cc1ccccn1)NC(=O)[C@@H]1CCCN1C(=O)[C@H](N)CCCCNC(=O)c1cccnc1)C(N)=O,3%,9%
C=CCN1CC[C@]23c4c5ccc(O)c4OC2C(=O)CC[C@]3(O)C1C5 (some centres not stated),11%,6%
COc1cc(C(CCN2CCOCC2)c2c(OC)cc(OC)c3ccc(=O)oc23)cc(OC)c1OC (configuration not stated),-12%,-23%
O=C(O)c1ccccc1-c1c2ccc(=O)cc-2oc2cc(O)ccc12,-4%,11%
Nc1nc(SCc2ccc([N+](=O)[O-])cc2)c2ncn([C@@H]3O[C@H](CO)[C@@H](O)[C@H]3O)c2n1,13%,7%
C1CNCCN1,7%,2%
COc1cc2ncn(-c3cc(OCCc4ccccc4)c(C(N)=O)s3)c2cc1OC,?,7.9µM*
COc1ccc(CNC(=O)c2ccc(-c3cc(-c4nnc(C)o4)ccc3C)cc2)cc1,-34%,nt
Cc1ccc(S(=O)(=O)N2CCCN(S(=O)(=O)c3ccccc3Br)CC2)cc1,35%,nt
CN(CCc1ccccc1)c1cc2c(c3c1ccn3C)C1CCC2O1 (configuration not stated),-27%,21%
O=[n+]1ccn([O-])c2ccccc21,9%,-9%
Cc1ccc(S(=O)(=O)N2CCC(=O)N([C@H](COCc3ccc(Cl)cc3)Cc3ccccc3)CC2)cc1,?,-27%
CN(C)[C@H]1CCN([C@@H]2C[S+](=O)([O-])N[C@@H]2COCc2ccccc2)C1,23%,9%
CC(C)C[C@H](NC(=O)[C@@H]1CCC(=O)N1)C(=O)N[C@@H](Cc1ccc(O)cc1)C(=O)N[C@@H](CCC(=O)O)C(=O)N[C@@H](CC(N)=O)C(=O)N[C@@H](CCCCN)C(=O)N1CCC[C@H]1C(=O)N[C@@H](CCCN=C(N)N)C(=O)N[C@@H](CCCN=C(N)N)C(=O)N1CCC[C@H]1C(=O)N[C@@H](Cc1ccc(O)cc1)C(=O)O,6%,1%
O=c1ncccn1[C@@H]1O[C@H](CO)C(O)[C@@H]1O (some centres not stated),-4%,-3%
c1cc(-c2cnn3cc(-c4ccc(OCCN5CCCCC5)cc4)cnc23)ccn1,13µM*,41%
OCc1cc(C(O)CNCCCCCCOCCCCc2ccccc2)ccc1O (configuration not stated),16µM*,?
SMILES,Marburg entry,LASV entry inh
CCC[C@H]1CN(c2ccc(Br)cc2)C(=O)[C@H]1CC(=O)NC,25%,14%
O=C1CN(/N=C/c2ccc(-c3ccc([N+](=O)[O-])cc3)o2)C(=O)N1,15%,-6%
CC1O[C@@H](O[C@@H]2C(O)C[C@H](O[C@@H]3C(O)C[C@@H](OC4CC[C@@]5(C)C6CC[C@]7(C)C(C8=CC(=O)OC8)CC[C@@]7(O)C6CC[C@@H]5C4)OC3C)OC2C)CC(O)[C@H]1O (some centres not stated),0.22µM*,0.28µM*
O[C@@H](CNC[C@H](O)[C@H]1CCc2cc(F)ccc2O1)[C@@H]1CCc2cc(F)ccc2O1,10µM*,?
C/C(=C/C=C/[C@@H](C)C(=O)O)[C@H]1CN[C@H](C(=O)O)[C@H]1CC(=O)O,7%,-7%
OC[C@H]1O[C@@H](n2cnc3cncnc32)[C@H](O)[C@@H]1O,3.2µM*,7.9µM*
COC1C(O)C(C)O[C@@H](OC2CC[C@@]3(C)C4CC[C@]5(C)C(C6=CC(=O)OC6)CC[C@@]5(O)C4CC[C@@H]3C2)C1O (some centres not stated),0.079µM*,0.1µM*
COc1cc(C2c3cc4c(cc3C(OC3OC5COC(C)O[C@@H]5C(O)C3O)C3COC(=O)C23)OCO4)cc(OC)c1O (some centres not stated),1.1µM*,?
COc1cc(=O)n2c(c1C(=O)NCc1ccco1)CCN(Cc1cccc(C)n1)CC2,?,-5%
CNc1cc(NS(=O)(=O)c2ccc(N)cc2)nc(NC)n1,14%,4%
c1ccc2c(N3CCNCC3)cccc2c1,?,0%
COCCC(=O)NCC1Cc2cc(Cl)cc(-c3ccc4[nH]ccc4c3)c2O1 (configuration not stated),7.1µM*,7.1µM*
CC1(O)C(=O)C=C2C=C3CCCN3C=C2C1=O (configuration not stated),?,5%[8.59 µM]
CC(C)C(=O)OCC(=O)[C@@]12O[C@H](C3CCCCC3)O[C@@H]1C[C@H]1[C@@H]3CCC4=CC(=O)C=C[C@]4(C)[C@H]3[C@@H](O)C[C@@]12C,?,28µM*
O=C(c1ccc2c(c1)OCO2)N(Cc1cc2cc3c(cc2nc1N1CCOCC1)CCC3)CC1CCCO1 (configuration not stated),7%,-2%
CCOC(=O)N1CCN(Cc2ccc3c(c2)CN(C(=O)c2sc(C)nc2C)CCO3)CC1,?,-7%
O=C(N[C@H]1CN2CCC1CC2)c1ccc(Cl)cc1,?,-10%
COc1ccc2[nH]cc(CCNC(C)=O)c2c1,8%,-15%
C=CC(C1=CC(=O)C(OC)=C(OC)C1=O)c1ccccc1 (configuration not stated),14µM*,?
CC[N@+]1(C)CCC[C@@H](OC(=O)C(O)(c2ccccc2)c2ccccc2)C1,5%[17.8 µM],13%[17.8 µM]
O=C(O)C1(O)C[C@H](O)C(O)[C@@H](O)C1 (some centres not stated),-2%,3%

# Screening data deposited in PubChem BioAssay by National Center for Advancing Translational Sciences (NCATS).
